Source: PubChem (several laboratories)
Rows were chosen to be rich in hits. Some 1.1% of all compounds tested hit in one or more screens of this group.
LRH-1 inv ag: NR5A2 inverse agonism in reporter assay; HEK293T StAR-luciferase reporter, LRH-1 transfected, 24 h; AID 602396; inhibition, % at 3.6 µM; actives 0.13% (n = 360,000);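 active means inhibition above the mean inhibition of all tested compounds plus 3 SD, cut at about 73% in these data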;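 further: 0% = DMSO wells and 100% = reporter-only cells lacking LRH-1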
Target sequence (O00482 whole entry, looked up): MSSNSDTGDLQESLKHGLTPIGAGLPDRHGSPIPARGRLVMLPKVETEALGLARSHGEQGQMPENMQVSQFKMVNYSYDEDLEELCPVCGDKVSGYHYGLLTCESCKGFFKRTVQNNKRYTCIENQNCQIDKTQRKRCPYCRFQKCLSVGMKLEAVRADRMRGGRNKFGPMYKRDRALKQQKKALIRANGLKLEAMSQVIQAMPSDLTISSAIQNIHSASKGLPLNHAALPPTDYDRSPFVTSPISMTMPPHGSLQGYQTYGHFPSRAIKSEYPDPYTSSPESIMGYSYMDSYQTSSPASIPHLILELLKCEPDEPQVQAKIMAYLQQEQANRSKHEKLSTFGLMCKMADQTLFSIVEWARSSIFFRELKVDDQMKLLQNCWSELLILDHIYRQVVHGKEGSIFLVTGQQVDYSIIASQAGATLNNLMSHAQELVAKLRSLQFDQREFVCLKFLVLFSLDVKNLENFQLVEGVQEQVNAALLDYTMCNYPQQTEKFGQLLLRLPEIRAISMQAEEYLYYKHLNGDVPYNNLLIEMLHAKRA
Gli-Sufu antag: Gli-Sufu pathway antagonism; Sufu-KO-LIGHT fibroblasts, Gli luciferase reporter luminescence; inhibition, % at 5 µM; actives 0.74% (n = 340,000);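 active means inhibition above about 55%, limit read from the data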;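 further: 0% = DMSO-treated cells and 100% = wells with medium but no cells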
NCOA3 inh: inhibits human SRC3 coactivator; HEK293 GAL4-SRC3 luciferase reporter, luminescence; inhibition, % at 3.6 µM; actives 0.17% (n = 360,000);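 active means inhibition above a per-campaign cutoff, the mean of all compounds plus 3 SD, cut at about 60% in these data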;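 further: 0% = DMSO-treated cells and 100% = gossypol-treated cells at 36 µM; higher means less SRC3-driven luciferase light from the GAL4 reporter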
Shn3 inh set2: inhibitors of Schnurri-3 3'UTR reporter in osteoblasts. actives 0.52% (n = 360,000). inhibition, % at 12.5 µM. AID 588674. Clone20 osteoblast Shn3 3'UTR firefly luciferase, 24 h;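 active means mean inhibition of at least 75% with every replicate also reaching 75%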;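 further: 0% = median of neutral control wells and 100% = pilot-screen positive control compound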
SRC2 inh: human SRC2 (NCOA2) inhibition | Q15596 | HEK293 GAL4-SRC2 luciferase reporter, luminescence | inhibition, % at 9 µM | actives 0.17% (n = 370,000);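 active means inhibition above the mean inhibition of all tested compounds plus 3 SD, set per campaign, cut at about 52% in these data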;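 further: 0% = DMSO treated cells and 100% = cells given Gossypol at 36 µM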
NCOA1 inh: inhibits human SRC1 coactivator. HEK293 GAL4-SRC1 luciferase reporter, luminescence. Q15788. actives 0.12% (n = 360,000). inhibition, % at 3.6 µM;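 active means inhibition above the campaign mean plus 3 SD, with each screening campaign given its own cutoff, cut at about 60% in these data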;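 further: 0% = DMSO treated cells and 100% = gossypol at 36 µM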
Gli-Sufu confirm: confirmation of Gli-SUFU pathway antagonists | actives 40% (n = 2,500) | inhibition, % at 5 µM | Sufu-KO-LIGHT cells, Gli luciferase reporter, luminescence | shares compounds with Gli-Sufu antag;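 active means mean inhibition at 5 µM reaching about 45%, limit read from the data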;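 further: plate controls were DMSO-treated cells for no effect and wells lacking cells for full effect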
Gli cytotox: cytotoxic in Gli-SUFU antagonist counter-screen. shares compounds with Gli-Sufu antag. Sufu-KO-LIGHT cells cytotoxicity, ATP luminescence. cytotoxicity, % at 5 µM. actives 32% (n = 2,500);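 active means mean cytotoxicity at 5 µM above about 25%, limit read from the data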;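 further: cells exposed to compound overnight for roughly 16 to 18 hours; plate controls were DMSO wells with cells for no effect and medium without cells for full effect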
Wnt3a cs: inhibits Wnt3a reporter, counter-screen for Gli-SUFU antagonists; shares compounds with Gli-Sufu antag; Wnt-LIGHT cells, Wnt3a-driven luciferase reporter, luminescence; inhibition, % at 6.25 µM; actives 20% (n = 2,500); AID 651995;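 active means mean inhibition above about 25%, limit read from the data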
Starred values were filed as active, the others as inactive; / = no result shown; ! = not confirmed by another sample.

SMILES	LRH-1 inv ag	Gli-Sufu antag	NCOA3 inh	Shn3 inh set2	SRC2 inh	NCOA1 inh	Gli-Sufu confirm	Gli cytotox	Wnt3a cs
CCc1ccc(-c2nc(CSCC(=O)NCc3ccco3)c(C)o2)cc1	38	84*	45	46	80*	38	88*	-2	46*
COCCCNC(=O)C[C@H]1C[C@@]2(C(=O)OC)C(=C[C@H](C(C)C)O[C@@H]2C2CC2)N(CCC2=CCCCC2)C1=O	/	/	/	/	1	/	/	/	/
O=C(COC(=O)c1cccnc1Nc1ccccc1F)NCCN1C(=O)CSC1=O	16	50	-11	4	-20	12	20	-3	-31
CCc1c(C)nc2cc(-c3ccc(OC)c(OC)c3)nn2c1NCC1CC1	-43	74*	-22	93*	-20	-15	74*	27*	35*
O=c1c2c(n3nnnc3n1Cc1ccccc1)-c1ccccc1CC21CCCC1	-11	9	-33	-13	4	-24	/	/	/
CC1CCC(C(C)C)C(OC(=O)Cn2c(-c3ccc(Br)cc3)[n+](C)c3ccccc32)C1 (stereo unspecified)	-3	70*!	9	21	16	3	70*	41*	-27
O=S1(=O)CC2c3ccc(F)cc3CN2CN1CCc1ccccc1 (stereo unspecified)	/	/	/	/	10	/	/	/	/
COC(=O)c1cc(C(C)c2ccccc2O)n2ccccc12 (stereo unspecified)	/	/	/	/	5	/	/	/	/
CN1CCN(NC(=O)c2ccc(Cl)s2)CC1	9	52	14	-2	-2	-11	14	0	15
COC(=O)C1CN(Cc2ccccc2)CCS(=O)(=O)N1Cc1ccc(C)cc1 (stereo unspecified)	/	/	/	/	-2	/	/	/	/
CCC(=O)OCCNc1cc(SCCC(=O)OC)c2nonc2c1[N+](=O)[O-]	-23	-2	18	19	-24	5	/	/	/
CCSc1ncc(Cl)c(C(=O)Nc2ccccc2OC)n1	11	-5	3	9	2	-21	/	/	/
COC(=O)C1=C(CN2CCCc3ccccc32)NC(=O)NC1c1ccc(F)cc1 (stereo unspecified)	91*	82*	84*	74	85*	87*	36	19	72*
C/C(=N\NC(=O)c1ccccc1O)c1c(O)cc(C)oc1=O	-62	58*	-9	1	-43	-48	4	-2	-40
O=C(CSc1ccccc1)NC1CCCCN(Cc2cccc(Cl)c2)C1=O (stereo unspecified)	/	/	/	/	-12	/	/	/	/
COc1ccc2c(c1)CCCN2C(=O)C1CCCN(S(=O)(=O)c2ccccc2)C1 (stereo unspecified)	/	/	/	/	32	/	/	/	/
C[N+]1=C(/C=C/Nc2ccccc2Cl)C(C)(C)c2ccccc21	-8	56*	2	77	19	-12	52*	39*	-8
Cn1nccc1C(=O)N1CCCC(C(=O)c2cccc3ccccc23)C1 (stereo unspecified)	-11	72*	-5	4	-52	10	25	22	-15
CN(C)CC(=O)N[C@@H]1C[C@@H]2O[C@@H](CO)CC[C@@H]2O[C@@H]1CCc1ccc(-c2ccc(F)cc2)cc1	/	/	/	/	-3	/	/	/	/
Cc1ccc(/C=C2/Sc3ccccc3N(CC(=O)NCC3CCCO3)C2=O)cc1 (stereo unspecified)	-14	-7	4	-15	/	8	/	/	/
COC(=O)c1sc(NC(=O)c2cc(-c3ccccc3)nc3ccccc23)c(C#N)c1C	7	69*	33	79	7	13	82*	31*	62*
COc1cc(C(=O)Oc2ccccc2/C=N/NC(=O)c2ccc(C)c(Cl)c2)cc(OC)c1OC	4	20	17	57	-4	17	/	/	/
COc1ccc(C(=O)N/C(=C/c2ccccc2F)C(=O)NCCN2CCOCC2)cc1OC	1	71*	-2	5	-19	-13	23	10	-4
CCOC(=O)c1cnc(Nc2nc3ccccc3o2)nc1CSC(=S)N(CC)CC	-24	69*	-33	37	6	-24	32	20	-86
